Pf growth 48h – P. falciparum growth inhibition at 48 hours (one generation); P. falciparum luciferase growth in erythrocytes, 48 h; Potency, µM (top dose mostly 28.7 µM), usual class: inhibitors; 310,000 tested, 5.9% active
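In quantitative HTS format, infected erythrocytes bearing luciferase-reporter parasites were treated for a single generation at 37 C. Luminescence after adding detection reagent served as the growth measure.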
Pf growth 96h – P. falciparum growth inhibition at 96 hours | AID 504834 | 320,000 tested, 6.9% active | P. falciparum luciferase reporter growth, 96 h | Potency, µM (series often up to 28.7 µM), actives largely listed as inhibitors
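Two parasite generations (96 h, 37 C, 5% CO2) of compound exposure in infected erythrocytes (0.05% parasitemia, 2% hematocrit). Luciferase-reporter P. falciparum; decreased luminescence indicates inhibited growth, aimed at apicoplast-acting delayed death.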
CHX counter – affects cycloheximide protein synthesis inhibition readout, counter-screen; cell reporter, cycloheximide protein synthesis inhibition counterscreen; max response, %; 300,000 tested, 12% active; AID 2314; in the data active means max response mostly above about 13%, no sharp cut-off; inactive means mostly below about 14%; further: read at 38.3 µM for the half of the compounds with a filed dose
Shiga inhibitor – Shiga toxin inhibition; AID 2315; inhibition, % at 38.7 µM; Vero cells, Shiga toxin protein synthesis inhibition reporter; 290,000 tested, 9.2% active; in the data active means inhibition mostly above about 28%, no sharp cut-off; inactive means mostly below about 43%
Each line names hits and unclear results; the compound was inactive in the other large screens. A selection: hits, their analogues and other compounds. The true share with any hit is near 21%. Unless noted, the call rests on the fitted dose curve; in most records, active means well fitted inhibition curve with a large enough effect; inconclusive means small, poorly fitted or top-dose-only effect, or another doubt; inactive means no such curve, though single readings can be large or run the other way.

CC(C)C(=O)Nc1ccc(N2CCN(C)CC2)c(F)c1	CHX counter 22
O=C(CN1CCN(c2ccc(C(F)(F)F)cn2)CC1)NCc1ccc2c(c1)OCO2	Pf growth 96h inconclusive
O=C(CNC(=O)c1ccccc1F)Nc1ccc2c(c1)CCC2	none (no result: CHX counter, Shiga inhibitor)
Cc1ccc(N2CCN(C3=NC(=O)/C(=C\c4cn[nH]c4-c4ccccc4)S3)CC2)cc1	Pf growth 48h 5.9µM, Pf growth 96h inconclusive
COc1cccc(-c2onc3ccc(C4(C)OCCO4)cc23)c1	Pf growth 96h inconclusive, CHX counter 26
CC(O)Cn1c(N2CCCC2)nc2c1c(=O)[nH]c(=O)n2C (configuration not stated)	Pf growth 48h inconclusive (no result: Shiga inhibitor)
CCCC1=[N+](CC)CCn2c(C)ccc21	Pf growth 48h 4.7µM
O=C(Nc1nc(-c2cccnc2)cs1)c1cccc([N+](=O)[O-])c1	Pf growth 96h inconclusive
OC(c1cc(C(F)(F)F)nc2c(C(F)(F)F)cccc12)C1CCCCN1 (configuration not stated)	Pf growth 48h 0.0093µM, Pf growth 96h 0.0037µM (no result: CHX counter, Shiga inhibitor)
Cc1nn(-c2ccccc2)c2nc(N)c(C#N)c(-c3ccc(C(C)(C)C)cc3)c12	Pf growth 48h inconclusive, Pf growth 96h 4.65µM
COc1cc(NC(=O)c2ccc3snnc3c2)cc(OC)c1	CHX counter 28.6
c1ccc(CNc2nc3ccccc3[nH]2)cc1	CHX counter 26
COc1ccc(C(=O)NCc2nnc(SCC(=O)N3CCCC3)o2)cc1	none
Cc1cccc(C)c1NC(=O)C(C)Sc1nnc(C)n1CC1CCCO1 (configuration not stated)	none
O=C(NCCc1nnc2ccc(SCC(=O)N3CCCC3)nn12)c1ccc(F)cc1	Pf growth 96h inconclusive
CCOc1ccc2nc(NC(=O)CSc3nnc(-c4ccncc4)n3CC3CCCO3)sc2c1 (configuration not stated)	Pf growth 96h inconclusive
N#Cc1ccc(C(=O)NC2CCCCCCC2)cc1	CHX counter 22, Shiga inhibitor 83
CC(C)NC(=O)c1cc(-c2ccco2)on1	Pf growth 96h inconclusive, CHX counter 32, Shiga inhibitor 106
Cc1ccc(/C=N/NC(=O)c2cccc(NC(=O)c3ccccc3C)c2)o1	none
COc1ccc(NC(=O)Cn2nnc(C(=O)NCc3cccs3)c2N)cc1	none
Cc1ccc(NC(=O)CSC2=NN3CCCC(=O)N=C3S2)cc1Cl	Pf growth 48h inconclusive, Pf growth 96h inconclusive
CCOC1=NN(c2ccc(Cl)cc2)C(=O)/C1=C\N(C)C	none
COc1ccc(CC(=O)Oc2ccc(F)cc2)cc1	none
COc1ccc(OC)c(NC(=O)C2=C(C)Nc3ncnn3C2c2cccs2)c1 (configuration not stated)	none
CCn1c(CSc2nnc(C)n2-c2ccccc2)nc2cc(S(=O)(=O)N(C)C)ccc21	none
O=C(NC1CCCCCC1)c1ccc(Br)o1	none
O=C(CN1CCN(S(=O)(=O)c2ccc(Cl)s2)CC1)N1CCOCC1	none
Cc1ccc2[nH]c3c(=O)n4c(nc3c2c1)SCC4	Pf growth 96h inconclusive, CHX counter 24
COc1cc(NC(=O)c2ccc(N3CC4CC(C3)c3cccc(=O)n3C4)c(NC(=O)c3ccncc3)c2)cc(OC)c1OC (configuration not stated)	Pf growth 48h inconclusive, Pf growth 96h inconclusive
C=CCOc1ccc(/C=C2\SC(N3CCCCC3)=NC2=O)cc1	Pf growth 48h inconclusive
Nc1nc(SCC(=O)Nc2ccccc2)nc2nc3c(cc12)CCCC3	CHX counter 17, Shiga inhibitor 63
O=C(CCC1CCCN(C(=O)CCN2CCCCC2=O)C1)NCc1ccccc1F (configuration not stated)	CHX counter 14
Cc1ccc(C(=O)OCc2nnc(-c3ccc(Br)cc3)o2)cc1	none
CC(C)c1cc(C(F)(F)F)n2nc(C(=O)Nc3ccc(-n4cnnn4)cc3)cc2n1	none
Cc1ccc(Nc2nc(CSc3n[nH]c(N)n3)cs2)cc1	CHX counter 31, Shiga inhibitor 66
Cc1onc(-c2ccccc2)c1C(=O)OCCOc1ccccc1F	Pf growth 48h inconclusive, CHX counter 34
O=C(/C=C/c1ccccc1)c1ccccn1	Pf growth 96h inconclusive, CHX counter 38.1, Shiga inhibitor 83.8
O=C(NC(=S)Nc1ccc(NC(=O)c2cccs2)cc1)c1ccco1	Pf growth 48h 1.65µM, Pf growth 96h inconclusive
C[C@]12C=CC(=O)C=C1C=C[C@@H]1C2CC[C@]2(C)C(=O)CCC12 (some centres not stated)	Pf growth 96h inconclusive
COC(=O)c1ccc(NC(=O)C(=O)N2CCCC2)cc1	Shiga inhibitor 76 (no result: Pf growth 96h)
COc1ccc(NC(=O)c2cc(OCCCN(C)C)nn2Cc2ccccc2)cc1	none (no result: Pf growth 48h, Pf growth 96h)
CCOC(=O)CSc1nc2cc(OCC)ccc2cc1C#N	CHX counter 65, Shiga inhibitor 88 (no result: Pf growth 96h)
COc1ccc(-c2nc(CSCC(=O)NC3CCCC3)c(C)o2)cc1OC	none
Cc1cccc(NC(=O)NNC(=O)c2c(Cl)c(C)nn2C)c1	none
Cn1ccnc1C1CCCCN1C(=O)c1cc(COc2ccc(F)cc2Cl)on1 (configuration not stated)	Pf growth 48h inconclusive
Cc1ccc2nc3sc(C(=O)Nc4ccc(N5CCOCC5)cc4)c(N)c3cc2c1	Pf growth 48h inconclusive, Pf growth 96h inconclusive, CHX counter 24
O=C(NNC1=C(C(=O)C(F)(F)F)CCC1)c1ccccc1O	Shiga inhibitor 37 (no result: Pf growth 48h)
COc1ccc(C2(CNC(=O)/C=C/c3ccco3)CCCC2)cc1OC	Pf growth 48h 6.57µM, Pf growth 96h inconclusive
CCN1CC(CN(C)Cc2nc(-c3ccc(C(F)(F)F)cc3)no2)CC1=O (configuration not stated)	none
O=C(N/N=C/c1ccco1)c1ccccc1OCc1ccc(Br)cc1	Pf growth 96h 13.1µM, CHX counter 33.1, Shiga inhibitor 117.9
Cc1cc(C)n2ncc(C(=O)Nc3ccc4c(c3)OCO4)c2n1	Pf growth 96h inconclusive
Cc1ccc2nc(-c3ccncc3)c(NC3CCCCC3)n2c1	none
Cc1nc2ccc(NC(=O)N(C)c3ccccc3)cc2s1	CHX counter 40, Shiga inhibitor 55
Cn1c(=O)c2c(ncn2CC2OCCO2)n(C)c1=O	none
N#CCC(=O)Nc1ccc(C(=O)OCC(=O)c2ccc3c(c2)OCCO3)cc1	CHX counter 47.5, Shiga inhibitor 67.8
CCOc1ccc(OCC)c(NC(=O)C2CCCN(S(=O)(=O)c3cnc[nH]3)C2)c1 (configuration not stated)	Pf growth 96h 4.65µM (no result: Pf growth 48h)
N/C(=N\OC(=O)CCN1C(=O)c2ccccc2C1=O)c1ccccn1	Pf growth 96h inconclusive
CN1CCCC1CCNc1ccc2c(=O)c3ccccc3oc2c1 (configuration not stated)	CHX counter 41
Nc1nc(SCc2ccccc2)ns1	CHX counter 17, Shiga inhibitor 35 (no result: Pf growth 96h)
Cc1c(C(=O)Nc2ccc3c(c2)OCCO3)cnn1C	Pf growth 96h inconclusive, CHX counter 48, Shiga inhibitor 78
